Laboratory results published in PubChem BioAssay AID1159580 (chemical genetic matrix, 2015).
The campaign covered roughly 5,500 compounds. About 2,000 (36%) were called active. Another 18% or so got no clear call; they are omitted. No stated cut-off is given here; in the data, active means normalized growth mostly below about 0.91 (no sharp cut-off); inconclusive means no clear call, values can overlap the other calls; inactive means mostly above about 0.92. Some of the results follow.

Assay: chemical genetic growth profiling, strain panel (AID 1159580);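 further: tested at 20 µM; growth read once vehicle control cultures reached saturation at 30 °C; 1 = growth at the plate median or of vehicle wells; lower values mean less growth of the strain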
Settings: growth OD
[1] = S. cerevisiae deletion strains, locus YDL101C, strain DUN1, active compounds read low
[2] = S. cerevisiae deletion strains, locus YHR030C, strain SLT2, active compounds read low
[3] = S. cerevisiae deletion strains, locus YDR150W, strain NUM1, active compounds read low
[4] = S. cerevisiae deletion strains, locus YPL055C, strain LGE1, active compounds read low
[5] = S. cerevisiae deletion strains, locus YPL241C, strain CIN2, active compounds read low

Measured: normalized growth

Cc1oc(C(C)(C)C)cc1-c1cc(NC(=O)c2ccccc2)n[nH]1
inactive: S. cerevisiae deletion strains, locus YAR019C, strain CDC15, active compounds read low 0.965 | S. cerevisiae deletion strains, locus YBL105C, strain PKC1, active compounds read low 0.98 | S. cerevisiae deletion strains, locus YBR135W, strain CKS1, active compounds read low 0.974 | S. cerevisiae deletion strains, locus YBR136W, strain MEC1, active compounds read low 0.975 | S. cerevisiae deletion strains, locus YBR160W, strain CDC28, active compounds read low 0.97 | S. cerevisiae deletion strains, locus YDL017W, strain CDC7, active compounds read low 0.99 | S. cerevisiae deletion strains, locus YDL028C, strain MPS1, active compounds read low 0.948 | [1] 0.994 | S. cerevisiae deletion strains, locus YDL108W, strain KIN28, active compounds read low 0.972 | S. cerevisiae deletion strains, locus YDL132W, strain cdc53, active compounds read low 0.993 | S. cerevisiae deletion strains, locus YDL214C, strain PRR2, active compounds read low 0.913 | S. cerevisiae deletion strains, locus YDR052C, strain DBF4, active compounds read low 0.984 | S. cerevisiae deletion strains, locus YDR054C, strain cdc34, active compounds read low 0.966 | S. cerevisiae deletion strains, locus YDR226W, strain ADK1, active compounds read low 0.962 | S. cerevisiae deletion strains, locus YDR477W, strain SNF1, active compounds read low 0.924 | S. cerevisiae deletion strains, locus YER123W, strain YCK3, active compounds read low 0.885 | S. cerevisiae deletion strains, locus YER133W, strain GLC7, active compounds read low 0.957 | S. cerevisiae deletion strains, locus YFL009W, strain cdc4, active compounds read low 0.951 | S. cerevisiae deletion strains, locus YFL029C, strain CAK1, active compounds read low 0.962 | S. cerevisiae deletion strains, locus YFR003C, strain YPI1, active compounds read low 0.988 | S. cerevisiae deletion strains, locus YFR019W, strain FAB1, active compounds read low 0.921 | S. cerevisiae deletion strains, locus YFR028C, strain CDC14, active compounds read low 0.961 | S. cerevisiae deletion strains, locus YGR040W, strain KSS1, active compounds read low 0.94 | S. cerevisiae deletion strains, locus YGR052W, strain FMP48, active compounds read low 0.93 | S. cerevisiae deletion strains, locus YGR092W, strain DBF2, active compounds read low 0.743 | S. cerevisiae deletion strains, locus YHR079C, strain IRE1, active compounds read low 0.695 | S. cerevisiae deletion strains, locus YHR082C, strain KSP1, active compounds read low 0.81 | S. cerevisiae deletion strains, locus YHR205W, strain SCH9, active compounds read low 0.849 | S. cerevisiae deletion strains, locus YIL147C, strain SLN1, active compounds read low 0.966 | S. cerevisiae deletion strains, locus YJL095W, strain BCK1, active compounds read low 0.822 | S. cerevisiae deletion strains, locus YJL128C, strain PBS2, active compounds read low 0.908 | S. cerevisiae deletion strains, locus YJL157C, strain FAR1, active compounds read low 0.909 | S. cerevisiae deletion strains, locus YJR016C, strain ILV3, active compounds read low 0.981 | S. cerevisiae deletion strains, locus YJR066W, strain TOR1 (second series), active compounds read low 0.883 | S. cerevisiae deletion strains, locus YJR066W, strain TOR1, active compounds read low 0.798 | S. cerevisiae deletion strains, locus YKL048C, strain ELM1, active compounds read low 0.943 | S. cerevisiae deletion strains, locus YKL067W, strain YNK1, active compounds read low 0.899 | S. cerevisiae deletion strains, locus YKL101W, strain HSL1, active compounds read low 0.878 | S. cerevisiae deletion strains, locus YKL193C, strain SDS22, active compounds read low 0.98 | S. cerevisiae deletion strains, locus YKL203C, strain TOR2, active compounds read low 1.01 | S. cerevisiae deletion strains, locus YLR133W, strain CKI1, active compounds read low 0.911 | S. cerevisiae deletion strains, locus YLR403W, strain SFP1, active compounds read low 0.925 | S. cerevisiae deletion strains, locus YML070W, strain DAK1, active compounds read low 0.872 | S. cerevisiae deletion strains, locus YMR001C, strain CDC5, active compounds read low 0.95 | S. cerevisiae deletion strains, locus YMR205C, strain PFK2 (second series), active compounds read low 0.922 | S. cerevisiae deletion strains, locus YMR277W, strain FCP1, active compounds read low 0.95 | S. cerevisiae deletion strains, locus YNL006W, strain LST8, active compounds read low 0.962 | S. cerevisiae deletion strains, locus YNL020C, strain ARK1, active compounds read low 0.903 | S. cerevisiae deletion strains, locus YNL161W, strain CBK1, active compounds read low 0.976 | S. cerevisiae deletion strains, locus YNL183C, strain NPR1, active compounds read low 0.963 | S. cerevisiae deletion strains, locus YNL207W, strain RIO2, active compounds read low 0.969 | S. cerevisiae deletion strains, locus YNL222W, strain SSU72, active compounds read low 0.969 | S. cerevisiae deletion strains, locus YNL307C, strain MCK1 (second series), active compounds read low 0.876 | S. cerevisiae deletion strains, locus YOL078W, strain AVO1, active compounds read low 0.981 | S. cerevisiae deletion strains, locus YOL136C, strain PFK27, active compounds read low 0.866 | S. cerevisiae deletion strains, locus YOR061W, strain CKA2, active compounds read low 0.91 | S. cerevisiae deletion strains, locus YOR119C, strain RIO1, active compounds read low 0.928 | S. cerevisiae deletion strains, locus YOR231W, strain MKK1, active compounds read low 0.791 | S. cerevisiae deletion strains, locus YOR329C, strain SCD5, active compounds read low 0.981 | S. cerevisiae deletion strains, locus YPL031C, strain PHO85, active compounds read low 0.908 | S. cerevisiae deletion strains, locus YPL153C, strain RAD53, active compounds read low 0.877 | S. cerevisiae deletion strains, locus YPL204W, strain HRR25, active compounds read low 0.883 | S. cerevisiae deletion strains, locus YPL209C, strain IPL1, active compounds read low 0.972 | S. cerevisiae deletion strains, locus YPR025C, strain CCL1, active compounds read low 0.979 | S. cerevisiae deletion strains, locus YPR106W, strain ISR1, active compounds read low 0.969 | S. cerevisiae deletion strains, locus YPR111W, strain DBF20, active compounds read low 0.935 | S. cerevisiae deletion strains, strain NNK1, active compounds read low 0.951 | S. cerevisiae deletion strains, strain TSCII, active compounds read low 0.958
active: [2] 0.611 | S. cerevisiae deletion strains, locus YLR113W, strain HOG1, active compounds read low 0.778 | S. cerevisiae deletion strains, locus YPL256C, strain CLN2, active compounds read low 0.844

CC(C)(C)c1cc(C(=O)NN)n[nH]1
inactive: S. cerevisiae deletion strains, locus YAL013W, strain DEP1, active compounds read low 1.01 | S. cerevisiae deletion strains, locus YBR229C, strain ROT2, active compounds read low 1.01 | [1] 0.973 | [3] 0.995 | S. cerevisiae deletion strains, locus YEL061C, strain CIN8, active compounds read low 1.01 | S. cerevisiae deletion strains, locus YGR078C, strain PAC10, active compounds read low 0.996 | S. cerevisiae deletion strains, locus YGR229C, strain SMI1, active compounds read low 1 | [2] 1.06 | S. cerevisiae deletion strains, locus YHR087W, strain rtc3, active compounds read low 1 | S. cerevisiae deletion strains, locus YJL187C, strain SWE1, active compounds read low 0.988 | S. cerevisiae deletion strains, locus YJR043C, strain POL32, active compounds read low 0.997 | S. cerevisiae deletion strains, locus YJR075W, strain HOC1, active compounds read low 0.979 | S. cerevisiae deletion strains, locus YLR039C, strain RIC1, active compounds read low 1.08 | S. cerevisiae deletion strains, locus YLR058C, strain SHM2 (second series), active compounds read low 0.995 | S. cerevisiae deletion strains, locus YLR085C, strain ARP6, active compounds read low 1.15 | S. cerevisiae deletion strains, locus YLR262C, strain YPT6, active compounds read low 1.04 | S. cerevisiae deletion strains, locus YML094W, strain GIM5, active compounds read low 1.04 | S. cerevisiae deletion strains, locus YMR219W, strain ESC1, active compounds read low 1 | S. cerevisiae deletion strains, locus YMR263W, strain SAP30, active compounds read low 0.984 | S. cerevisiae deletion strains, locus YMR307W, strain GAS1, active compounds read low 1 | S. cerevisiae deletion strains, locus YNL153C, strain GIM3, active compounds read low 0.991 | S. cerevisiae deletion strains, locus YNL298W, strain CLA4 (second series), active compounds read low 1.01 | S. cerevisiae deletion strains, locus YNL322C, strain KRE1, active compounds read low 0.997 | S. cerevisiae deletion strains, locus YNR030W, strain Alg12, active compounds read low 1 | S. cerevisiae deletion strains, locus YOL006C, strain TOP1, active compounds read low 1.09 | [4] 1.04 | [5] 0.953 | S. cerevisiae deletion strains, locus YPR135W, strain CTF4, active compounds read low 1.21 | S. cerevisiae strains, strain wild type, active compounds read low 1.01

O=c1cc(-c2ccccc2)[nH]c2nc(Cl)ccc12
inactive: S. cerevisiae deletion strains, locus YAL040C, strain CLN3, active compounds read low 0.964 | S. cerevisiae deletion strains, locus YCL061C, strain MRC1 (second series), active compounds read low 1 | [3] 1.01 | S. cerevisiae deletion strains, locus YDR363W, strain ESC2, active compounds read low 0.979 | S. cerevisiae deletion strains, locus YER002W, strain NOP16, active compounds read low 1.03 | S. cerevisiae deletion strains, locus YNL128W, strain TEP1, active compounds read low 0.962 | S. cerevisiae deletion strains, locus YNL175C, strain NOP13, active compounds read low 0.989 | S. cerevisiae deletion strains, locus YNL197C, strain WHI3, active compounds read low 1.01 | S. cerevisiae deletion strains, locus YNL224C, strain SQS1, active compounds read low 0.977 | S. cerevisiae deletion strains, locus YOR083W, strain WHI5 (second series), active compounds read low 0.989 | [4] 0.997 | [5] 1
